The whole screen tested about 320,000 compounds, of which about 22,000 (6.9%) were called active. Where a call stands in place of a potency, no number is given. Another 27% or so got no clear call; they are omitted. Calls follow the shape of the dose curve; as a rule, active = well fitted inhibition curve with a large enough effect; inconclusive = small, poorly fitted or top-dose-only effect, or another doubt; inactive = no such curve, though single readings can be large or run the other way. The sample as a whole holds a higher share of actives than the screen did.
Potency is read from the fitted curve at half-maximal effect.

The nature of this assay: Primary qHTS for delayed death inhibitors of the malarial parasite plastid, 96 hour incubation. The settings on record: P. falciparum luciferase reporter growth; series mostly up to 28.7 µM. From the text:
The goal of this screen is to discover new antimalarial compounds that act by inhibiting the development of the apicoplast in the malarial parasite Plasmodium falciparum. The biochemical processes that make this organelle essential for erythrocytic stage parasites are not well understood. However, antibiotics such as azithromycin and tetracycline, which target the apicoplast translational machinery, have a potent antimalarial effect.
We have developed a cell-based assay that measures parasite growth based on the expression of an integrated copy of a firefly luciferase reporter. To detect small molecules that cause this "delayed death" phenotype, erythrocytes infected with the luciferase-expressing parasites were incubated with compounds for either one or two generations, corresponding to 48 and 96 hours, respectively. Compounds that inhibit parasite growth in the second generation, but not the first, should be enriched in antimalarials that target the apicoplast. Growth inhibition is detected by a decrease in luciferase activity.
Assay Provider: David Fidock and Eric Ekland, Columbia University
Keywords: NIH Roadmap, MLPCN, MLI, MLSMR, qHTS, NCGC, qHTS, malaria, luciferase, viability
Four microliters of infected erythrocytes (2% hematocrit, 0.05% parasitemia final concentration) in culture medium were dispensed and the plates incubated for 96 hours at 37 C in 5% CO2. Two microliters of luciferase detection reagent was added and luminescence was detected by a ViewLux (PerkinElmer) reader.
Consider `CSc1cc(C)[nH]c(=O)n1`, for which the Potency entry was “inactive”.

Turning to `CCCCC/C=C/C1=CC(=O)C[C@H](c2ccc(Cl)cc2)C1`, the Potency result was “inactive”.

Take `Cc1ccc(CN2CCCC(C(=O)c3ccc4c(c3)OCO4)C2)cc1C` (configuration not stated): the Potency entry is “inactive”.

In the case of `COc1ccc(-c2[nH]ncc2CN(Cc2nccn2C)C(C)C)cc1F`, the Potency result was “inactive”.

Take `CCOC(=O)c1nc(C)n(-c2ccc(Cl)cc2Cl)n1`: the Potency result was “inactive”.

On to `CC(=O)Nc1ccc(/C=N/Nc2ccc(C(=O)c3c(C)cc4ccccn34)cc2[N+](=O)[O-])cc1`, for which the Potency result was “inactive”.

In the case of `O=C(NNS(=O)(=O)Cc1ccccc1)c1ccc([N+](=O)[O-])cc1`, the Potency result is “inactive”.

Turning to `COC(=O)c1ccc(COC(=O)c2c(C)nn(Cc3ccccc3Cl)c2Cl)o1`, the Potency entry is “inactive”.

Take `COc1ccc(C2C(C(C)=O)=C(O)C(=O)N2Cc2cccnc2)cc1` (configuration not stated): the Potency entry is “inactive”.

On to `CCOC(=O)C1=C(C)Nc2nc3ccccc3n2C1c1cccs1` (configuration not stated), for which the Potency entry was “inactive”.

For `Cc1cccc(N(Cc2ccccc2)C(=O)c2ccccc2F)c1`, the Potency result was “inactive”.

With `O=C(Nc1cccc(NC(=O)c2cccc(F)c2)c1)c1ccccc1`, the Potency entry was “inactive”.

Turning to `COCCCN(C(=O)CSCc1ccc(C)cc1)c1c(N)n(Cc2ccccc2)c(=O)[nH]c1=O`, the Potency result is “inactive”.

With `CSc1nnc2ccc(-c3ccc(C)cc3)nn12`, the Potency entry was “inactive”.

In the case of `Cc1ccccc1NC(=O)NCC1CCN(Cc2cccc(Cl)c2)CC1`, the Potency entry was “inactive”.

`CN(C(=O)c1ccccn1)c1nnc(-c2ccccn2)s1`: the Potency entry was “inactive”.

For the molecule `COc1ccccc1OC(=O)c1ccc(C)c(S(=O)(=O)N2CCOCC2)c1`, the Potency entry was “inactive”.

In the case of `O=C(Cc1ccc(-c2ccccc2)cc1)NC(c1ccccc1)c1ccccc1`, the Potency entry is “inactive”.

As to `CC(C)(C)C1C/C(=C/c2ccco2)C(=O)/C(=C/c2ccco2)C1` (configuration not stated), the Potency is 13.1 µM (active).

Take `O=C(Nc1ccc2c(c1)OCCO2)C(c1ccc(F)cc1)N1CCCCC1` (configuration not stated): the Potency was 8.28 µM (active).

With `CC1(c2ccc3ccccc3c2)NC(=O)NC1=O` (configuration not stated), the Potency entry is “inactive”.

For the molecule `Cn1nc(C(F)(F)F)c(C(=O)Nc2cccc(C(F)(F)F)c2)c1SCc1ccc(Cl)cc1`, the Potency was 2.62 µM (active).

Consider `COC(c1ccccc1)(c1ccccc1)C(Oc1nc(C)cc(C)n1)C(=O)O` (configuration not stated), for which the Potency result was “inactive”.

`CCN(Cc1ccncc1)C(=O)CCc1ccccc1`: the Potency is 13.1 µM (active).

Turning to `CC(C)(C)c1ccc(Oc2ccc(N)cc2)cc1`, the Potency result is “inactive”.

On to `CCOC(=O)c1ccc(NC(=O)CCn2c(=O)oc3ccccc32)cc1`, for which the Potency entry is “inactive”.

For the molecule `CCN1CCN(Cc2nc3c(c(=O)n(C)c(=O)n3C)n2CC(=O)c2ccccc2)CC1`, the Potency result was “inactive”.

Turning to `O=C(CS(=O)(=O)c1cn(Cc2ccc(Cl)cc2)c2ccccc12)N1CCOCC1`, the Potency was 8.28 µM (active).

For `CC(=O)c1nc2ccccc2n1Cc1ccccc1`, the Potency result is “inactive”.

On to `C=CCC(NC(=O)Cc1ccccc1)C(=O)NCCC` (configuration not stated), for which the Potency entry is “inactive”.

Turning to `O=C(O)Cn1c(Cc2ccccc2)nc2ccccc21`, the Potency result was “inactive”.

For the molecule `COc1ccc(Cl)cc1NC(=O)CN(C)C(=O)c1ccc2n[nH]nc2c1`, the Potency result is “inactive”.

As to `Cc1ccc(NC(=O)NNC(=O)c2sccc2-n2cccc2)cc1`, the Potency entry was “inactive”.

Regarding `O=C(CCC1CCCC1)N=C1SC2CS(=O)(=O)CC2N1Cc1ccccc1` (configuration not stated), the Potency result is “inactive”.

Consider `CCOc1ccccc1NC(=O)COc1ccc(S(=O)(=O)N2CCCC2)cc1`, for which the Potency was 8.28 µM (active).

For the molecule `CCN(CC(=O)Nc1c(F)cccc1F)C(=O)CN1c2cccc3cccc(c23)S1(=O)=O`, the Potency entry was “inactive”.

With `CC1CCC(N2CC(=O)N(Cc3ccc4c(c3)OCO4)C(c3ccc(F)cc3)C2=O)CC1` (configuration not stated), the Potency was 9.28 µM (active).

Regarding `CCCCN(C(=O)C1=NN(c2cc(C)ccc2C)C(=O)CC1)c1c(N)n(CCC)c(=O)[nH]c1=O`, the Potency entry was “inactive”.

Consider `CCc1c(C)[nH]c(=S)c(C#N)c1C`, for which the Potency is 3.29 µM (active).

Regarding `COc1cc(OC)c2ccc(=O)oc2c1C(CCN1CCN(c2ccccc2)CC1)c1ccc2c(c1)OCO2` (configuration not stated), the Potency was 9.28 µM (active).

Consider `COc1ccc(CN(C)C(=O)Cc2c[nH]c3ccccc23)c(OC)c1OC`, for which the Potency result is “inactive”.

For `O=C(O)CC1(CC(=O)Nc2cccc(C(F)(F)F)c2)CCCC1`, the Potency entry was “inactive”.

On to `CCn1nc(C)c(/C=N/NC(=O)Cc2ccc(Cl)cc2)c1C`, for which the Potency entry was “inactive”.

`Cn1c(CC(=O)Nc2ccc(F)cc2)nnc1SCC(=O)NC1CCCCC1`: the Potency result is “inactive”.

For the molecule `CCS(=O)(=O)N1Cc2ccccc2CC1C(=O)Nc1ccc(OC)cc1OC` (configuration not stated), the Potency entry was “inactive”.

As for `CCOc1cc(N2CCOCC2)c(OCC)cc1NC(=O)COC(=O)[C@H](Cc1c[nH]c2ccccc12)NC(C)=O`, the Potency entry is “inactive”.

With `O=C1CN(C(=O)CN2C(=O)NC3(CCCCC3)C2=O)c2ccccc2N1`, the Potency was 14.7 µM (active).

`Cc1ccc2nc(-c3ccc(Br)cc3)cn2c1`: the Potency entry was “inactive”.

Consider `Cn1nnnc1SCC(=O)Nc1ccccc1C(=O)NC1CC1`, for which the Potency result was “inactive”.

With `COCCNC(=S)N/N=C/c1c(C)[nH]c2ccccc12`, the Potency result is “inactive”.

In the case of `CC(C)(C)NC(=O)NCc1ccco1`, the Potency entry is “inactive”.

For `Cn1nc(C(=O)OCC(=O)N(Cc2ccccc2)C(C)(C)C)c2ccccc2c1=O`, the Potency result is “inactive”.

`Cn1c2c(c(=O)n(C)c1=O)[C@@H]1c3c(ccc4ccccc34)OC[C@@H]1CO2`: the Potency entry was “inactive”.

For the molecule `O=C(Nc1ccn(Cc2ccccc2)n1)c1cccc(F)c1`, the Potency entry is “inactive”.

On to `CC1CCN(c2ccc([N+](=O)[O-])c(SCCO)c2)CC1`, for which the Potency result was “inactive”.

With `COC(=O)c1cc2c(N)c(C(=O)c3ccc(Cl)cc3)sc2nc1C(OC)OC`, the Potency result was “inactive”.

On to `Cn1sc(NC(=O)c2ccccc2)nc1=O`, for which the Potency result was “inactive”.

Turning to `Cc1ccc(CN2CC(C(=O)NNC(=O)Cn3ccc(C(F)(F)F)n3)CC2=O)cc1` (configuration not stated), the Potency entry is “inactive”.

In the case of `CCOC(=O)N1CCN(c2c(NCCN3CCN(c4ccccc4F)CC3)c(=O)c2=O)CC1`, the Potency entry was “inactive”.

`CC(C)c1cc(CN2CCOCC2)cc(C(C)C)c1O`: the Potency was 10.4 µM (active).

Consider `COc1ccc(-c2[nH]nc3c2C(c2ccncc2)C(C#N)=C(N)O3)cc1` (configuration not stated), for which the Potency was 4.65 µM (active).

Regarding `Cc1cc(C)c(S(=O)(=O)N(C)CC(=O)NCC2CCCO2)c(C)c1` (configuration not stated), the Potency result was “inactive”.

For `O=C(Nc1ccc(N2CCCC2=O)cc1)c1cncc(Br)c1`, the Potency entry was “inactive”.

With `Cn1nnnc1SCC(=O)Nc1nc2ccccc2s1`, the Potency result is “inactive”.

On to `COc1ccc(F)c(-c2nc(CN3CCC(c4ccccc4)CC3)c(C)o2)c1`, for which the Potency entry is “inactive”.

Turning to `Cc1nn(CC(=O)NCC2CCCO2)c(=O)c2cc3ccccc3n12` (configuration not stated), the Potency entry was “inactive”.

Turning to `O=C(O)C(NS(=O)(=O)c1cccc2nsnc12)c1ccccc1` (configuration not stated), the Potency entry is “inactive”.

The record behind these values is PubChem BioAssay AID504834 (National Center for Advancing Translational Sciences (NCATS), 2011).
